Experimental data: the supplement of paper PMC11732987, “Enantioselective OTUD7B fragment discovery through chemoproteomics screening and high-throughput optimisation” (Communications Chemistry, 2025)
Values without a mark were called inactive.

How the values were obtained:
ALG13 = target: T1, ALG13 (UniProt Q9NP73); experiment: log2 ratio of Biotin-Ahx-Ub-VS probe labelling (fragment/DMSO); higher = less target engagement (more negative = stronger competition), active = hit call of the paper (q ≤ 0.05, log2 ratio ≤ -1); details: compound concentration: 200 uM; treatment time: 3 h
T1 sequence (whole entry): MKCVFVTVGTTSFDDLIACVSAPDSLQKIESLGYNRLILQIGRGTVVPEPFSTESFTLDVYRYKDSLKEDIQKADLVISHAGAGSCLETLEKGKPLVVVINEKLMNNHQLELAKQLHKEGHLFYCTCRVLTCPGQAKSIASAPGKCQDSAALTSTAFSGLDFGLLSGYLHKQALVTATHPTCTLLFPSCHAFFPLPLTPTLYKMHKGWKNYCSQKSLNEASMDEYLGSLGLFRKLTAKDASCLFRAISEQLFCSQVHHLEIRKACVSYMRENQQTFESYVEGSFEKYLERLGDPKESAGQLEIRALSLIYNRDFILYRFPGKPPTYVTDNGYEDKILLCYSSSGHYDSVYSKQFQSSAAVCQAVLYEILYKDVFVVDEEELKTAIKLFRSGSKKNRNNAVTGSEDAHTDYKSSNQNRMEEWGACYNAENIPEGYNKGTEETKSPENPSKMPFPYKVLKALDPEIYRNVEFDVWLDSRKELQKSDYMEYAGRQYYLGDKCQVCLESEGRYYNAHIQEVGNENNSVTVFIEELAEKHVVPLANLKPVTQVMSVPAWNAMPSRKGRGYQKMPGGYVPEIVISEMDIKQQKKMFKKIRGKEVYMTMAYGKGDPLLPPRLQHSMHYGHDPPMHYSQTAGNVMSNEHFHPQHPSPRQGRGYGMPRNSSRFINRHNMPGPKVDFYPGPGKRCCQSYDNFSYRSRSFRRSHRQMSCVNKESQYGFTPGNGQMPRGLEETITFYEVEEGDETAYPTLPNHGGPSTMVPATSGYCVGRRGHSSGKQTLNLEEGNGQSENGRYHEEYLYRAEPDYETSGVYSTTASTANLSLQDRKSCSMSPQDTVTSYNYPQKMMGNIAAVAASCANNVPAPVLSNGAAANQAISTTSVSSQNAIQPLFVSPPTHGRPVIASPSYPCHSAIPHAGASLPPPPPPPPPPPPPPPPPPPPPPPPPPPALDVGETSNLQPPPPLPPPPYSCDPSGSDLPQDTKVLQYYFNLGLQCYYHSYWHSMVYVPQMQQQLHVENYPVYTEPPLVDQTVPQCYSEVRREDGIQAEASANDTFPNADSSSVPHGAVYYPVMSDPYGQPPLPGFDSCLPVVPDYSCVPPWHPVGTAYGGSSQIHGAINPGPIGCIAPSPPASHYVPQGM
How it was run: (§1)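 The table lists average log2 ratios of fragment over vehicle, from an unpaired t-test on global-median-normalised Spectronaut label-free quantities. Proteins with ≥2 unique peptides were used. Samples were HEK293T lysate (495 µg) treated in triplicate with fragment at 200 µM or vehicle for 3 h, then with Biotin-Ahx-Ub-VS (0.5 µM final) for 1 h, with labelled DUBs NeutrAvidin-enriched and run by diaPASEF LC-MS/MS.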

ATXN3 = ATXN3 (UniProt P54252); experiment: as above; details: compound concentration: 200 uM; treatment time: 3 h
ATXN3, sequence (P54252 whole entry): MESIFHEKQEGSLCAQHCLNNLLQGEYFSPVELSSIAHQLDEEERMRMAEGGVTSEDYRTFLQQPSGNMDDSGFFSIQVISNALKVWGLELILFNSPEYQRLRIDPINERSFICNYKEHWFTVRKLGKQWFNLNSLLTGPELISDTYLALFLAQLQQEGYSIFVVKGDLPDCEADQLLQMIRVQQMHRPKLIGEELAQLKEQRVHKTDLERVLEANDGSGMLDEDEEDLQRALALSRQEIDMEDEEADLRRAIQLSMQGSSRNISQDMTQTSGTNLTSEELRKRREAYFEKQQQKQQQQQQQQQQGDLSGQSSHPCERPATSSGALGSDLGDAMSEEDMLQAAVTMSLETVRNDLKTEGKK
How it was run: as §1

BAP1 = target: T2, BAP1 (UniProt Q92560); experiment: as above; details: compound concentration: 200 uM; treatment time: 3 h
T2 sequence (whole entry): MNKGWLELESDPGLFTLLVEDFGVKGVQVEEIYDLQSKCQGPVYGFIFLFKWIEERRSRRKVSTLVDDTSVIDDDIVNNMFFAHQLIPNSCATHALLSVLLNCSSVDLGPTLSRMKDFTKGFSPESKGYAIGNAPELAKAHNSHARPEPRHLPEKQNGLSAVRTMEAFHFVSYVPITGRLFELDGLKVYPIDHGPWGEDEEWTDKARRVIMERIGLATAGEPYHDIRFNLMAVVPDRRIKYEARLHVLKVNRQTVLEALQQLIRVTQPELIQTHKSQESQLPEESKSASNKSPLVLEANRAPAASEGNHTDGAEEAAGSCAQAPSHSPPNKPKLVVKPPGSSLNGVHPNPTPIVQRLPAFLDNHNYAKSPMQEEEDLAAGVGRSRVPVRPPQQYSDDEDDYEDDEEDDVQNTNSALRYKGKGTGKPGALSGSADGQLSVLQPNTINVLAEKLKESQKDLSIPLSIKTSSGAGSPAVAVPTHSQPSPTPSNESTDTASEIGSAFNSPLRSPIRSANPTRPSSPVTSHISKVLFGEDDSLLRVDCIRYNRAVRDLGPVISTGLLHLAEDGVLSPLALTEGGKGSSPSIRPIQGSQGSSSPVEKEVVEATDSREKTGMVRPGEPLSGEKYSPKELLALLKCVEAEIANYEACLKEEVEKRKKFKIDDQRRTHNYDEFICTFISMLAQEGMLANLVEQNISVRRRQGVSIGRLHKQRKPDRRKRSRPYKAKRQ
How it was run: as §1

EIF3F = EIF3F (UniProt O00303); experiment: as above; details: compound concentration: 200 uM; treatment time: 3 h
EIF3F, sequence (O00303 whole entry): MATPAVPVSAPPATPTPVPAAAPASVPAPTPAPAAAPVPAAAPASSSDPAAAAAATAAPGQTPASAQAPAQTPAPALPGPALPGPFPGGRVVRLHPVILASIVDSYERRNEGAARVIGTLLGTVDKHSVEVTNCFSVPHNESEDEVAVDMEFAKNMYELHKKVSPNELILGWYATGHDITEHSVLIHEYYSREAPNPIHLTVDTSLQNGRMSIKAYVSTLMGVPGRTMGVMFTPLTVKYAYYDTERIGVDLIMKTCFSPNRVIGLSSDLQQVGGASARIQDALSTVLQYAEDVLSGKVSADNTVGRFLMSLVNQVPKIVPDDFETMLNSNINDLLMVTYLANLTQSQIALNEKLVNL
How it was run: as §1

EIF3H = EIF3H (UniProt O15372); experiment: as above; details: compound concentration: 200 uM; treatment time: 3 h
EIF3H, sequence (O15372 whole entry): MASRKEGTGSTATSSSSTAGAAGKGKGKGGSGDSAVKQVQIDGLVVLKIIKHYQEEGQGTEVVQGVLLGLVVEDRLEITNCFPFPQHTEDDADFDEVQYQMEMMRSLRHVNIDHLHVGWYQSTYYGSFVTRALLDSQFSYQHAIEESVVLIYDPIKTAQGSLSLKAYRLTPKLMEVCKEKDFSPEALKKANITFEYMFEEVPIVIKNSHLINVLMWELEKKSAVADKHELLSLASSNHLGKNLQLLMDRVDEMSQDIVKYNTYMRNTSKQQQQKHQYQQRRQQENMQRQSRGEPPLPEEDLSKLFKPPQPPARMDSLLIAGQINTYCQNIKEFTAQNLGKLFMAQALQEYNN
How it was run: as §1

FAM105A = target: T3, FAM105A (UniProt Q9NUU6); experiment: as above; details: compound concentration: 200 uM; treatment time: 3 h
T3 sequence (whole entry): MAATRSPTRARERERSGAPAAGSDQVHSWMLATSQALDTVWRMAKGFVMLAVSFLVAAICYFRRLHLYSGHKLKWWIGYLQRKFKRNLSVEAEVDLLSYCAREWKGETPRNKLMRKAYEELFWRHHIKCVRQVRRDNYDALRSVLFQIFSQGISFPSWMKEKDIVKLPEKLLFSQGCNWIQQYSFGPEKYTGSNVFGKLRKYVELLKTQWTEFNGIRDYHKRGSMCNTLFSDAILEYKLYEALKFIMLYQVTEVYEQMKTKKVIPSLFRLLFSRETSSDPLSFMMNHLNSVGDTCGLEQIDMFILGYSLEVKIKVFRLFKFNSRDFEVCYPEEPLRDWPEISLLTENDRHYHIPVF
How it was run: as §1

OTUB1 = OTUB1 (UniProt Q96FW1); experiment: as above; details: compound concentration: 200 uM; treatment time: 3 h
OTUB1, sequence (Q96FW1 whole entry): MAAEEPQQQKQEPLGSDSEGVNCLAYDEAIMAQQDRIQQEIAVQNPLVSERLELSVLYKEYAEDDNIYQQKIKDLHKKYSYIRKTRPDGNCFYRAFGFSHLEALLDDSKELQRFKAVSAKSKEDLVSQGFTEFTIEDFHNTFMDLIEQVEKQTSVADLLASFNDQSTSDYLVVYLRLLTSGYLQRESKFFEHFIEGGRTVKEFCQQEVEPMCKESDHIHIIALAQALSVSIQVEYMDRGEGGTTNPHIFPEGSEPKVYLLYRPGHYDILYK
How it was run: as §1

OTUD4 = target: T4, OTUD4 (UniProt Q01804); experiment: as above; details: compound concentration: 200 uM; treatment time: 3 h
T4 sequence (whole entry): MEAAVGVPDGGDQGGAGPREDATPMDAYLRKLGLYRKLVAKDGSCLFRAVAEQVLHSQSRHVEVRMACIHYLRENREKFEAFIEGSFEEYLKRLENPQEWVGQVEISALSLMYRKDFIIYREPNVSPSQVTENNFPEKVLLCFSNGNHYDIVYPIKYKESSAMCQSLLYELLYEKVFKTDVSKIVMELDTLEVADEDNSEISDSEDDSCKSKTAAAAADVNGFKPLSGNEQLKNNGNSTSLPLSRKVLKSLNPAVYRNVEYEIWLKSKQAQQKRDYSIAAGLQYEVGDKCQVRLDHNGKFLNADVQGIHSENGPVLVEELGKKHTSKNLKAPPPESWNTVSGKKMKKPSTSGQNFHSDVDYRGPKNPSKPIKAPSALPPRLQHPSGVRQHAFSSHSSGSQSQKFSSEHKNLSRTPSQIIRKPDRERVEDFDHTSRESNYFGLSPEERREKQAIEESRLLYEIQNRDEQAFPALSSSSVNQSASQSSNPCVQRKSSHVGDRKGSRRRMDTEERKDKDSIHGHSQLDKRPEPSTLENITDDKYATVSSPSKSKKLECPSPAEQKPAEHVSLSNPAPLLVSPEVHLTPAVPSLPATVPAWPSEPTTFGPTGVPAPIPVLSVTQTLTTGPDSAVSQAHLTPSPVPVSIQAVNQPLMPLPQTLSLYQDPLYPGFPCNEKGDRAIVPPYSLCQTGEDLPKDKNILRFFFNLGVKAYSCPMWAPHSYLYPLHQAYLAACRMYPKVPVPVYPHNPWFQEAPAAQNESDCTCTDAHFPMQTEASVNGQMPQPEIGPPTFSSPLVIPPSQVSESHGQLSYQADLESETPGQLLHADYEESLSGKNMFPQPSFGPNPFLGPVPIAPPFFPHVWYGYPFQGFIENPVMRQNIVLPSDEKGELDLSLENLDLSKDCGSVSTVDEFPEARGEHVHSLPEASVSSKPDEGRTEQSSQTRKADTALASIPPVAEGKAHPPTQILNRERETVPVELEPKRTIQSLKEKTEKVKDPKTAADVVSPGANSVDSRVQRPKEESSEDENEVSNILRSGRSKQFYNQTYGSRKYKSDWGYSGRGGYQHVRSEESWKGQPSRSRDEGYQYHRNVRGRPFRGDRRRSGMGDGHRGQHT
How it was run: as §1

OTUD5 = target: T5, OTUD5 (UniProt Q96G74); experiment: as above; details: compound concentration: 200 uM; treatment time: 3 h
T5 sequence (whole entry): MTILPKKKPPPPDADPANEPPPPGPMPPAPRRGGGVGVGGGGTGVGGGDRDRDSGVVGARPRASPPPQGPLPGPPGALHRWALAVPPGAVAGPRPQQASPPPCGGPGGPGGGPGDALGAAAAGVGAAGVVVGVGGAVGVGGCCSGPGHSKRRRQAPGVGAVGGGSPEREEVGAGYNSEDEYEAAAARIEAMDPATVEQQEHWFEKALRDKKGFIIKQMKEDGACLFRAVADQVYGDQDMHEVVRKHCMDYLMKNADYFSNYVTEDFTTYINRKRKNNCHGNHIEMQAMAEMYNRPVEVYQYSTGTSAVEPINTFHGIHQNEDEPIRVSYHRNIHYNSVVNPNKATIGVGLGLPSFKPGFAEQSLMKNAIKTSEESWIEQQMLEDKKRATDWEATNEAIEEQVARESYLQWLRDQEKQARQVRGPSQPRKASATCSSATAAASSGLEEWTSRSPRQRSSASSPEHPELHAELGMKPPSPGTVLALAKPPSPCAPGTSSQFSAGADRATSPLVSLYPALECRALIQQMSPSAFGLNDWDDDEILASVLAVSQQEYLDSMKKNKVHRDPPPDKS
How it was run: as §1

USP38 = target: T6, USP38 (UniProt Q8NB14); experiment: log2 ratio of Biotin-Ahx-Ub-VS probe labelling (compound/DMSO); higher = less target engagement, active = hit call of the paper (q ≤ 0.05, log2 ratio ≤ -1); details: treatment time: 3 h
T6 sequence (whole entry): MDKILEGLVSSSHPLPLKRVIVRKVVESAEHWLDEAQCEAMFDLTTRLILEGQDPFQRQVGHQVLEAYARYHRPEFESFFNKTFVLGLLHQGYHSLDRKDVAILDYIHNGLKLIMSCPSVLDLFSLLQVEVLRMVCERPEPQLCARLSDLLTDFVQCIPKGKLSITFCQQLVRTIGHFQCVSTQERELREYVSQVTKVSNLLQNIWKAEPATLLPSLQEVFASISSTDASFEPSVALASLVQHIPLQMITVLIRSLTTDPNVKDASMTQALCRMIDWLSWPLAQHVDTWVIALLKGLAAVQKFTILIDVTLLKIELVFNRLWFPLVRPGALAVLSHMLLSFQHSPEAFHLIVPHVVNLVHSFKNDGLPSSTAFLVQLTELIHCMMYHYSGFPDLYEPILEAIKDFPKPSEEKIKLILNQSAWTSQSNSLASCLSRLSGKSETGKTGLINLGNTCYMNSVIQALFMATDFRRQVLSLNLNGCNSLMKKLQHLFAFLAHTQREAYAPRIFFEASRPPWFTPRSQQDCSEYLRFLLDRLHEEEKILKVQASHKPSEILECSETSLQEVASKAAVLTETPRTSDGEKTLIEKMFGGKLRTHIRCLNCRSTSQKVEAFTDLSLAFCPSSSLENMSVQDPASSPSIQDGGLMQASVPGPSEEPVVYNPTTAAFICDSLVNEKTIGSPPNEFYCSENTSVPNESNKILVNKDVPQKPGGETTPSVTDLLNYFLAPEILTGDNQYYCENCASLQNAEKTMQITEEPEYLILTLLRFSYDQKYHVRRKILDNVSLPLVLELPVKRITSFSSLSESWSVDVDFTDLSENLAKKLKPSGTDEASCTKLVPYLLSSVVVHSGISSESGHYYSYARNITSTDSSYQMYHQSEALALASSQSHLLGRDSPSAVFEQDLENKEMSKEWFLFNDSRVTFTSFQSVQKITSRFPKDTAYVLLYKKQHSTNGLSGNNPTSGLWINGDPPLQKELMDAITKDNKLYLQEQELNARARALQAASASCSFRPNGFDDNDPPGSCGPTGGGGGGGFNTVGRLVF
How it was run: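 Average ratios of compound to vehicle were obtained by unpaired t-test. Beforehand, 495 µg samples of HEK293T lysate in buffer with protease inhibitors were treated in triplicate with compound over a concentration series or vehicle for 3 h, then with 0.5 µM final Biotin-Ahx-Ub-VS for 1 h. Labelled deubiquitinases were NeutrAvidin-enriched, digested and quantified label-free by diaPASEF LC-MS/MS in Spectronaut, normalised to the global median. Values are log2 and cover proteins with at least two unique peptides.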

Structure (SMILES)	log2 ratio of Biotin-Ahx-Ub-VS probe labelling (ALG13)	log2 ratio of Biotin-Ahx-Ub-VS probe labelling (ATXN3)	log2 ratio of Biotin-Ahx-Ub-VS probe labelling (BAP1)	log2 ratio of Biotin-Ahx-Ub-VS probe labelling (EIF3F)	log2 ratio of Biotin-Ahx-Ub-VS probe labelling (EIF3H)	log2 ratio of Biotin-Ahx-Ub-VS probe labelling (FAM105A)	log2 ratio of Biotin-Ahx-Ub-VS probe labelling (OTUB1)	log2 ratio of Biotin-Ahx-Ub-VS probe labelling (OTUD4)	log2 ratio of Biotin-Ahx-Ub-VS probe labelling (OTUD5)	log2 ratio of Biotin-Ahx-Ub-VS probe labelling (USP38; compound concentration: 0.78uM)	log2 ratio of Biotin-Ahx-Ub-VS probe labelling (USP38; compound concentration: 1.56uM)	log2 ratio of Biotin-Ahx-Ub-VS probe labelling (USP38; compound concentration: 3.13uM)	log2 ratio of Biotin-Ahx-Ub-VS probe labelling (USP38; compound concentration: 6.25uM)	log2 ratio of Biotin-Ahx-Ub-VS probe labelling (USP38; compound concentration: 12.5uM)	log2 ratio of Biotin-Ahx-Ub-VS probe labelling (USP38; compound concentration: 25uM)	log2 ratio of Biotin-Ahx-Ub-VS probe labelling (USP38; compound concentration: 50uM)	log2 ratio of Biotin-Ahx-Ub-VS probe labelling (USP38; compound concentration: 100uM)	log2 ratio of Biotin-Ahx-Ub-VS probe labelling (USP38; compound concentration: 200uM)
Cl.Cn1nc2c(c1CNC(=O)CCl)CCCC2	-0.455	-0.903	-2.53 (active)	-0.323	-0.0155	-0.099	-0.175	-0.319	-0.329									
O=C(CCl)N[C@@H]1CCCc2ccccc21										-0.208	-0.105	-0.116	-0.253	-0.127	-0.107	-0.0917	-0.166	-0.233
